From PubChem
APP 5UTR inh – APP translation inhibition | inhibition, % at 2 µM | SH-SY5Y APP 5'UTR-luciferase reporter, luminescence | hit rate 0.82% among 190,000;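 active means inhibition above a set limit, derived from the sample mean plus 3 SD, cut at about 45% in these data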
Ba/F3 V617F tox – loss of viability in JAK2V617F-driven Ba/F3 cells; Ba/F3 EpoR-JAK2V617F viability, ATP luminescence; inhibition, % at 5.6 µM; hit rate 1.1% among 220,000; AID 1446;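 active means inhibition above the campaign mean plus 3 SD over all tested compounds, cut at about 24% in these data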;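 further: cytokine-independent growth of Ba/F3 cells driven by EpoR plus mutant JAK2; 0% = DMSO-treated cells and 100% = JAK inhibitor I control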
BaF3 tox – parental Ba/F3 viability inhibition as JAK2V617F counter-screen; CellTiter-Glo ATP luminescence; inhibition, % at 5.6 µM; hit rate 1.1% among 220,000; AID 1486;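 active means inhibition above a per-campaign cutoff, the mean inhibition of all tested compounds plus 3 SD, cut at about 27% in these data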;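 further: 0% = DMSO wells and 100% = JAK Inhibitor I control wells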
aSyn UTR inh – MLPCN primary screen, SNCA 5' untranslated region; inhibition, % (tested at 7.5 µM); hit rate 0.82% among 300,000; alpha-synuclein 5'UTR reporter, inhibitor activity; in the data active means inhibition above about 60%;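 further: H4 neuroglioblastoma cells stably carrying SNCA 5'UTR luciferase fusion; 0% = DMSO wells and 100% = positive control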
IEC-6 tox – counter-screen for KLF5 inhibitors: cytotoxicity in IEC-6 cells; IEC-6 cytotoxicity, luminescence viability; inhibition, % at 5 µM; hit rate 0.78% among 290,000; in the data active means inhibition above about 22%;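 further: 0% = plate median of test compound wells and 100% = cytotoxic reference compound wells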
KLF5 inh – suppresses KLF5 promoter-driven expression; hit rate 0.23% among 290,000; inhibition, % at 5 µM; DLD-1 KLF5 promoter-luciferase reporter, luminescence;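 active means inhibition above a per-plate limit of that plate's mean compound inhibition plus 3 SD, cut at about 60% in these data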;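 further: 0% = DMSO wells and 100% = LY294002 at 200 µM; higher means less KLF5 promoter-driven luciferase light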
The depositor's hits bear a star; nt = not tested or not shown. An excerpt weighted towards active compounds, which were near 2.2% of everything screened.

SMILES	APP 5UTR inh	Ba/F3 V617F tox	BaF3 tox	aSyn UTR inh	IEC-6 tox	KLF5 inh
CCOC(=O)c1sc(NS(=O)(=O)c2ccccc2Cl)nc1C	-8	4	51*	17	3	-3
COc1ccc(-c2nnc(NC(=O)c3ccc(S(=O)(=O)N4COCC4(C)C)cc3)o2)cc1	33	21	46*	76*	10	26
COc1ccc(N/N=C(\C=N\O)C(=O)c2ccc(OC)cc2)cc1	88*	10	17	6	11	12
COc1cccc(NC(=S)N/N=C2\CC(C)(C)Oc3ccc(O)cc32)c1	-5	5	6	-15	6	23
COc1ccc(-c2nc(CSCC(=O)N3CCN(c4cccc(C)c4)C(C)C3)c(C)o2)cc1OC (configuration not stated)	16	3	3	31	5	3
COc1cccc2sc3ccc(C#CC4(O)CCCCC4)cc3c(=O)c12	nt	nt	nt	-191	1	-116
C#CCOC(=O)Nc1cnccc1C(F)(F)F	nt	3	1	24	2	-4
Cc1nn(Cc2c(F)c(F)c(F)c(F)c2F)c(C)c1NC(=O)c1cccc(COc2ccccc2Cl)c1	-151	0	2	-97	-4	-202
O=C(CCC(=O)Nc1ccc(F)cc1)N/N=C/c1c[nH]c2ccccc12	12	1	4	-5	2	-12
Cc1cccc2sc(NC(=O)c3cccc(S(=O)(=O)N4CCc5ccccc54)c3)nc12	2	0	1	-1	0	-8
O=C(Nc1ccccn1)c1ccc(C(=O)c2ccccc2)cc1	nt	nt	nt	-108	nt	nt
Cc1ccc(Cl)cc1N1CCN(C2CCCCC2NS(=O)(=O)c2ccccc2)CC1 (configuration not stated)	nt	nt	nt	-1	7	-2
CCOC(=O)c1cccc(NC(=O)/C=C/c2ccc3c(c2)OCO3)c1	14	7	10	106*	5	23
O=C(NNc1c2ccccc2nc2ccccc12)c1ccc(O)cc1	6	49*	65*	-14	4	-6
COc1ccccc1N1CCN(Cc2ccc(O)c3ncccc23)CC1	90*	42*	37*	77*	1	10
Cc1ccc(S(=O)(=O)Nc2cc(-c3nn(C)c(=O)c4ccccc34)ccc2N2CCOCC2)cc1	28	-4	3	78*	-2	-24
COc1ccc(C2=Nn3c(nnc3-c3ccco3)SC2)cc1OC	-4	13	0	79*	7	-39
CCOC(CC(=O)NNC(=O)c1c(-c2c(Cl)cccc2Cl)noc1C)OCC	nt	-4	-1	-19	-9	-24
S=C(Nc1ccc(Cl)cc1)N(CCCN1CCOCC1)Cc1ccco1	14	37*	32*	10	-5	-13
O=C(Cc1ccc(Cl)cc1)Nc1ccc(-c2cc3ccccc3oc2=O)c(Cl)c1	86*	56*	65*	96*	48*	52
Cc1nc(Nc2ccncc2)c2oc3ccccc3c2n1	5	19	23	-66	0	-26
COc1ccccc1C1C(C(C)=O)=C(O)C(=O)N1CCc1ccccc1 (configuration not stated)	-18	1	4	24	3	-8
CC(=O)c1ccc(N2CCN(C(=O)c3cc(-c4ccncc4)nc4ccc(Cl)cc34)CC2)cc1	nt	nt	nt	-4	5	-46
Cc1ccc2nc(NC(=O)CCCC(=O)O)sc2c1	60*	2	2	102*	-3	9
C=C1C(=O)[C@@]23[C@H](O)C[C@@H]4C(C)(C)CC[C@H](O)[C@]4(C)[C@@H]2C[C@H](O)[C@@H]1[C@H]3O	33	62*	73*	-6	-4	-21
SMILES	APP 5UTR inh	Ba/F3 V617F tox	BaF3 tox	aSyn UTR inh	IEC-6 tox	KLF5 inh
NCCOc1ccc(C23CC4CC(CC(C4)C2)C3)cc1	-21	3	-3	81*	8	-43
O=C(N(c1ccccc1)c1ccccc1)N(c1ccccc1)c1ccccc1	nt	-1	1	7	-2	-14
CCOc1ccc2c(c1)c(N=NC(=N)N)c(O)n2C	-2	44*	69*	-2	13	-19
N/C(=N\OC(=O)c1ccc(Cl)cc1[N+](=O)[O-])c1ccccn1	nt	nt	nt	-165	7	-111
COc1ccc(-c2oc3ncn(CCN4CCOCC4)c(=N)c3c2-c2ccc(OC)cc2)cc1	11	-7	0	74*	-6	3
COc1cc(C(=O)N/N=C/c2cn(Cc3cccc(F)c3)c3ccccc23)ccc1O	nt	nt	nt	62*	2	-13
